PubChem BioAssay
Records with an inconclusive call do not appear. Active and inactive are the calls of the source.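 How the source made its calls, unless noted: active means normalized viability below 100% at a tested concentration; inactive means the rest.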

Legend:
[1] = viability loss in pontine glioma line – cell-based, SU-DIPG-XVII, MIPE5.0, CellTiter-Glo, qHTS, dose response (AID 1347060; cut-off not given, nearly all actives have AC50 up to about 26 µM;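 on AC50: cells exposed to compound for 48 hours before viability readout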); conditions: CellTiter-Glo ATP luminescence
[2] = viability loss in pontine glioma line – cell-based, SU-DIPG-XIII, MIPE4.0, CellTiter-Glo, qHTS, dose response (AID 1347061; cut-off not given, nearly all actives have AC50 up to about 37 µM;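 further: cells exposed to compound for 48 hours before readout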); conditions: CellTiter-Glo ATP luminescence
[3] = viability loss in pontine glioma line – cell-based, JHH-DIPG-1, MIPE4.0, CellTiter-Glo, qHTS, dose response (AID 1347062; cut-off not given, nearly all actives have AC50 up to about 27 µM;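 on AC50: cells exposed to compound for two days before readout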); conditions: JHH-DIPG-1 viability, CellTiter-Glo ATP luminescence
[4] = viability loss in pontine glioma line – cell-based, SU-DIPG-IV, MIPE4.0, CellTiter-Glo, qHTS, dose response (AID 1347063; cut-off not given, nearly all actives have AC50 up to about 30 µM;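 further: compound exposure lasted 48 hours before the viability readout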); conditions: CellTiter-Glo ATP luminescence
[5] = viability loss in pontine glioma line – cell-based, SU-DIPG-XIII, MIPE5.0, CellTiter-Glo, qHTS, dose response (AID 1347064; cut-off not given, nearly all actives have AC50 up to about 23 µM;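 on AC50: cells exposed to compound for 48 hours before the viability read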); conditions: CellTiter-Glo ATP luminescence
[6] = viability loss in pontine glioma line – cell-based, SU-DIPG-XXV, MIPE5.0, CellTiter-Glo, qHTS, dose response (AID 1347065; cut-off not given, nearly all actives have AC50 up to about 26 µM;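 further: cells exposed to compound for 48 hours before ATP readout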); conditions: CellTiter-Glo ATP luminescence
[7] = growth inhibition of DIPG cells – cell-based, MIPE4.0 library, CellTiter-Glo luminescence, qHTS (AID 1347066; cut-off not given, nearly all actives have AC50 up to about 30 µM;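 further: cells exposed to compound for 48 hours before readout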); conditions: SU-DIPG-VI viability, CellTiter-Glo ATP luminescence
[8] = JHH-DIPG-1 glioma cell viability, MIPE5.0 library, CellTiter-Glo luminescence, qHTS (AID 1347067; cut-off not given, nearly all actives have AC50 up to about 26 µM;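 further: cells exposed to compound for 48 hours before readout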); conditions: JHH-DIPG-1 glioma viability, CellTiter-Glo ATP luminescence
[9] = growth inhibition of DIPG cells – cell-based, MIPE5.0 library, qHTS (AID 1347068; cut-off not given, nearly all actives have IC50 up to about 30 µM;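 on IC50: cells exposed to compound for 48 hours before viability readout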); conditions: SU-DIPG-XXV viability
[10] = viability loss with induced miR-34 in A549 – imaging, A549 dox-inducible miR-34, nuclei and caspase counts, primary screen (AID 1347080;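 active means compounds whose cell count with miR-34 switched on is under 0.7 times the count with it off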); conditions: A549 miR-34 inducible, Hoechst nuclei count, 48 h
[11] = compounds altering HSF1 focus formation in cells – imaging, Selleck Cancer Library (AID 1347162; in the data active means plate-normalised HSF1 focus index below about 0.46); conditions: human cells, HSF1 nuclear foci imaging, at 10 µM; SSMD: measured here: HSF1 foci SSMD mean; cell count: measured here: cell number; plate-normalised HSF1 focus index: stronger effect = lower value
[12] = MELAS cybrid and Rieske KO viability enhancers – cell-based, MELAS cybrids, Rieske KO mouse fibroblasts, CellTiter-Glo, primary screen (AID 1508586;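 active means mean z-score across replicates of 1.96 or higher in either the MELAS or the Rieske mutant cell line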;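 further: z relative to plate mean and SD of compound and empty wells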); conditions: low glucose
[13] = drug combination growth inhibition, ovarian cancer – cell-based, oncology-focused library, rucaparib conditional, profiling panel (AID 1508598); conditions: patient-derived ovarian cancer cells, CellTiter-Glo viability, 144 h, stronger effect = lower value

CN1CCC(CNc2ccc3ncc(-c4cccc(OC(F)(F)F)c4)n3n2)CC1
0.583: fold change ([10]; measured here: relative caspase fold change +Dox/-Dox)
4380: cell count ([10]; measured here: total cells with miR-34 induction, stronger effect = lower value)
active: AC50 [1] 8330 nM | AC50 [2] 18700 nM | AC50 [3] 13200 nM | AC50 [4] 18700 nM | AC50 [5] 10500 nM | AC50 [6] 5250 nM | AC50 [7] 20900 nM | AC50 [8] 2630 nM | IC50 [9] 23500 nM | viability ([13]; at 0.000305 µM, OCI-P5x cells, with rucaparib 20 µM, 100% = cells with rucaparib alone) 97.3% | viability ([13]; at 0.000305 µM, OCI-P5x cells, without rucaparib) 92.4% | viability ([13]; at 0.00122 µM, OCI-P5x cells, without rucaparib) 94.8% | viability ([13]; at 0.00488 µM, OCI-P5x cells, with rucaparib 20 µM, 100% = cells with rucaparib alone) 96.7% | viability ([13]; at 0.00488 µM, OCI-P5x cells, without rucaparib) 87.9% | viability ([13]; at 0.0195 µM, OCI-P5x cells, with rucaparib 20 µM, 100% = cells with rucaparib alone) 99.2% | viability ([13]; at 0.0195 µM, OCI-P5x cells, without rucaparib) 88% | viability ([13]; at 0.0781 µM, OCI-P5x cells, with rucaparib 20 µM, 100% = cells with rucaparib alone) 93.6% | viability ([13]; at 0.0781 µM, OCI-P5x cells, without rucaparib) 82.1% | viability ([13]; at 0.313 µM, OCI-P5x cells, with rucaparib 20 µM, 100% = cells with rucaparib alone) 89.6% | viability ([13]; at 0.313 µM, OCI-P5x cells, without rucaparib) 80.8% | viability ([13]; at 1.25 µM, OCI-C5x cells, without rucaparib) 98% | viability ([13]; at 1.25 µM, OCI-P5x cells, with rucaparib 20 µM, 100% = cells with rucaparib alone) 82.6% | viability ([13]; at 1.25 µM, OCI-P5x cells, without rucaparib) 70.9% | viability ([13]; at 5 µM, OCI-P5x cells, with rucaparib 20 µM, 100% = cells with rucaparib alone) 50.5% | viability ([13]; at 5 µM, OCI-P5x cells, without rucaparib) 46.6%
5020: cell count ([10]; measured here: total cells without miR-34 induction)
-1.76: z-score ([12]; Rieske KO mouse fibroblast survival, CellTiter-Glo 72 h)
7290: cell count [11]
inactive: fold change ([10]; stronger effect = lower value, cell number ratio, induced over uninduced) 0.872 | plate-normalised HSF1 focus index [11] 1.1 | z-score ([12]; MELAS cybrid survival, CellTiter-Glo 48 h, stronger effect = higher value) -0.102 | viability ([13]; at 0.000305 µM, OCI-C5x cells, with rucaparib 10 µM, 100% = cells with rucaparib alone) 112% | viability ([13]; at 0.000305 µM, OCI-C5x cells, without rucaparib) 115% | viability ([13]; at 0.00122 µM, OCI-C5x cells, with rucaparib 10 µM, 100% = cells with rucaparib alone) 110% | viability ([13]; at 0.00122 µM, OCI-C5x cells, without rucaparib) 113% | viability ([13]; at 0.00122 µM, OCI-P5x cells, with rucaparib 20 µM, 100% = cells with rucaparib alone) 100% | viability ([13]; at 0.00488 µM, OCI-C5x cells, with rucaparib 10 µM, 100% = cells with rucaparib alone) 106% | viability ([13]; at 0.00488 µM, OCI-C5x cells, without rucaparib) 106% | viability ([13]; at 0.0195 µM, OCI-C5x cells, with rucaparib 10 µM, 100% = cells with rucaparib alone) 110% | viability ([13]; at 0.0195 µM, OCI-C5x cells, without rucaparib) 114% | viability ([13]; at 0.0781 µM, OCI-C5x cells, with rucaparib 10 µM, 100% = cells with rucaparib alone) 107% | viability ([13]; at 0.0781 µM, OCI-C5x cells, without rucaparib) 109% | viability ([13]; at 0.313 µM, OCI-C5x cells, with rucaparib 10 µM, 100% = cells with rucaparib alone) 110% | viability ([13]; at 0.313 µM, OCI-C5x cells, without rucaparib) 104% | viability ([13]; at 1.25 µM, OCI-C5x cells, with rucaparib 10 µM, 100% = cells with rucaparib alone) 130% | viability ([13]; at 5 µM, OCI-C5x cells, with rucaparib 10 µM, 100% = cells with rucaparib alone) 123% | viability ([13]; at 5 µM, OCI-C5x cells, without rucaparib) 115%
1.66: SSMD [11]

CN1CCN(Cc2ccc(NC(=O)Nc3ccc(Oc4cc(NC(=O)C5CC5)ncn4)cc3)cc2C(F)(F)F)CC1
active: AC50 [1] 468 nM | AC50 [2] 5900 nM | AC50 [3] 118 nM | AC50 [4] 235 nM | AC50 [5] 525 nM | AC50 [6] 417 nM | AC50 [7] 2960 nM | AC50 [8] 372 nM | IC50 [9] 417 nM

C[C@@H](Oc1ccc2[nH]nc(/C=C/c3cnn(CCO)c3)c2c1)c1c(Cl)cncc1Cl
active: AC50 [1] 29.5 nM | AC50 [2] 418 nM | AC50 [3] 20900 nM | AC50 [4] 5900 nM | AC50 [5] 14.8 nM | AC50 [6] 10.5 nM | AC50 [7] 16600 nM | AC50 [8] 468 nM | IC50 [9] 2090 nM

OC[C@H]1O[C@@H](n2cnc3c2NC=NC[C@H]3O)C[C@@H]1O
inactive: outcome [1] | outcome [2] | outcome [3] | outcome [4] | outcome [5] | outcome [6] | outcome [7] | outcome [8] | outcome [9]

CCC(C(=O)O)C1CCC(C)C(C(C)C(O)C(C)C(=O)C(CC)C2OC3(C=CC(O)[C@@]4(CC[C@](C)(C5CC[C@@](O)(CC)C(C)O5)O4)O3)C(C)CC2C)O1 (stereo not given in full)
active: AC50 [1] 2350 nM | AC50 [2] 935 nM | AC50 [3] 3320 nM | AC50 [4] 1660 nM | AC50 [5] 3320 nM | AC50 [6] 833 nM | AC50 [7] 1870 nM | AC50 [8] 934 nM | IC50 [9] 2350 nM

C=C1C(=O)[C@@]23C(CC[C@@H]1[C@H]2O)[C@@]12CO[C@]3(O)[C@@H](O)[C@@H]1C(C)(C)CC[C@@H]2O (stereo not given in full)
active: AC50 [1] 9340 nM | AC50 [2] 7430 nM | AC50 [3] 4180 nM | AC50 [4] 2350 nM | AC50 [5] 6610 nM | AC50 [6] 8330 nM | AC50 [7] 3720 nM | AC50 [8] 5900 nM | IC50 [9] 9340 nM
